# According to the supplement of paper PMC8728848:
# Only a selection was taken, and the strongest signals are over-represented in it overall.
# B1: TREM-2 (Mus musculus), Q99NH8 (protein)
# chain: MGPLHQFLLLLITALSQALNTTVLQGMAGQSLRVSCTYDALKHWGRRKAWCRQLGEEGPCQRVVSTHGVWLLAFLKKRNGSTVIADDTLAGTVTITLKNLQAGDAGLYQCQSLRGREAEVLQKVLVEVLEDPLDDQDAGDLWVPEESSSFEGAQVEHSTSRNQETSFPPTSILLLLACVLLSKFLAASILWAVARGRQKPGTPVVRGLDCGQDAGHQLQILTGPGGT
# B2: Gal 3 (Homo sapiens), P17931 (protein)
# chain: MADNFSLHDALSGSGNPNPQGWPGAWGNQPAGAGGYPGASYPGAYPGQAPPGAYPGQAPPGAYHGAPGAYPGAPAPGVYPGPPSGPGAYPSSGQPSAPGAYPATGPYGAPAGPLIVPYNLPLPGGVVPRMLITILGTVKPNANILDFQRGNDVAFHFNPRFNENNRRVIVCNTKLDNNWAREERQSVFPFESGKPFKIQVLVEPDHFKVAVNDAHLLQYNHRVKKLNEISKLGISGDIDLTSASYTMI
# Key:
# Assay in all cases: glycan array binding signal (z-score within array); higher = stronger binding
# [1] = target: Fuc(a1-2)Gal(b1-4)GlcNAc; conditions: glycan notation: IUPAC condensed, linker removed
# How it was run: (§1)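 Glycan array data were curated from 3228 arrays in the Consortium for Functional Glycomics database and kept only where the protein sequence was available. Glycan names were converted to IUPAC-condensed notation, and columns mapping to the same glycan were averaged. The binding signal is a within-array Z-score, averaged across arrays of the same protein sequence at different concentrations or buffers and across linkers. Negative Z-scores can be read as non-binding.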
# [2] = target: Gal(b1-3)GalNAc(b1-4)[Neu5Ac(a2-3)]Gal(b1-4)Glc; conditions: glycan notation: IUPAC condensed, linker removed
# How it was run: as §1
# [3] = target: Gal(b1-3)[Fuc(a1-4)]GlcNAc; conditions: glycan notation: IUPAC condensed, linker removed
# How it was run: as §1
# [4] = target: Gal(b1-3)[GlcNAc(b1-6)]GalNAc; conditions: glycan notation: IUPAC condensed, linker removed
# How it was run: as §1
# [5] = target: Gal(b1-4)GlcNAc(b1-3)Gal(b1-4)GlcNAc(b1-3)Gal(b1-4)GlcNAc; conditions: glycan notation: IUPAC condensed, linker removed
# How it was run: as §1
# [6] = target: Gal(b1-4)GlcNAc(b1-6)[Gal(b1-3)]GalNAc; conditions: glycan notation: IUPAC condensed, linker removed
# How it was run: as §1
# [7] = target: Gal3S(b1-4)Glc6S; conditions: glycan notation: IUPAC condensed, linker removed
# How it was run: as §1
# [8] = target: Gal3S(b1-4)GlcNAc6S; conditions: glycan notation: IUPAC condensed, linker removed
# How it was run: as §1
# [9] = target: Gal3S6S(b1-4)GlcNAc; conditions: glycan notation: IUPAC condensed, linker removed
# How it was run: as §1
# [10] = target: Gal3S6S(b1-4)GlcNAc6S; conditions: glycan notation: IUPAC condensed, linker removed
# How it was run: as §1
# [11] = target: Gal6S(b1-4)Glc6S; conditions: glycan notation: IUPAC condensed, linker removed
# How it was run: as §1
# [12] = target: GlcNAc(b1-6)Gal(b1-4)GlcNAc; conditions: glycan notation: IUPAC condensed, linker removed
# How it was run: as §1
# [13] = target: Man(a1-2)Man(a1-2)Man(a1-3)Man; conditions: glycan notation: IUPAC condensed, linker removed
# How it was run: as §1
# [14] = target: Neu5Ac(a2-3)Gal(b1-3)GlcNAc6S; conditions: glycan notation: IUPAC condensed, linker removed
# How it was run: as §1
# [15] = target: Neu5Ac(a2-3)Gal(b1-4)GlcNAc; conditions: glycan notation: IUPAC condensed, linker removed
# How it was run: as §1
# [16] = target: Neu5Ac(a2-3)Gal(b1-4)[Fuc(a1-3)]GlcNAc(b1-3)Gal(b1-4)GlcNAc; conditions: glycan notation: IUPAC condensed, linker removed
# How it was run: as §1
# [17] = target: Neu5Ac(a2-3)[GalNAc(b1-4)]Gal(b1-4)Glc; conditions: glycan notation: IUPAC condensed, linker removed
# How it was run: as §1
# [18] = target: Neu5Ac(a2-3)[Neu5Ac(a2-6)]GalNAc; conditions: glycan notation: IUPAC condensed, linker removed
# How it was run: as §1
# [19] = target: Neu5Ac(a2-8)Neu5Ac; conditions: glycan notation: IUPAC condensed, linker removed
# How it was run: as §1
# [20] = target: Fuc(a1-2)Gal(b1-4)GlcNAc(b1-3)Gal(b1-4)GlcNAc(b1-3)Gal(b1-4)GlcNAc; conditions: glycan notation: IUPAC condensed, linker removed; mutation: G182A
# How it was run: as §1
# [21] = target: Fuc(a1-2)Gal(b1-4)GlcNAc(b1-3)GalNAc; conditions: glycan notation: IUPAC condensed, linker removed; mutation: G182A
# How it was run: as §1
# [22] = target: Fuc(a1-2)[Gal(a1-3)]Gal(b1-4)GlcNAc; conditions: glycan notation: IUPAC condensed, linker removed; mutation: G182A
# How it was run: as §1
# [23] = target: Fuc(a1-2)[Gal(a1-3)]Gal(b1-4)GlcNAc(b1-2)Man(a1-3)[Fuc(a1-2)[Gal(a1-3)]Gal(b1-4)GlcNAc(b1-2)Man(a1-6)]Man(b1-4)GlcNAc(b1-4)GlcNAc; conditions: glycan notation: IUPAC condensed, linker removed; mutation: G182A
# How it was run: as §1
# [24] = target: Fuc(a1-2)[GalNAc(a1-3)]Gal(b1-4)GlcNAc(b1-2)Man(a1-3)[Fuc(a1-2)[GalNAc(a1-3)]Gal(b1-4)GlcNAc(b1-2)Man(a1-6)]Man(b1-4)GlcNAc(b1-4)GlcNAc; conditions: glycan notation: IUPAC condensed, linker removed; mutation: G182A
# How it was run: as §1
# [25] = target: Fuc(a1-2)[GalNAc(a1-3)]Gal(b1-4)GlcNAc(b1-3)Gal(b1-4)GlcNAc(b1-3)Gal(b1-4)GlcNAc; conditions: glycan notation: IUPAC condensed, linker removed; mutation: G182A
# How it was run: as §1
# [26] = target: Fuc(a1-3)[Gal(b1-4)]GlcNAc(b1-2)Man(a1-3)[Fuc(a1-3)[Gal(b1-4)]GlcNAc(b1-2)Man(a1-6)]Man(b1-4)GlcNAc(b1-4)GlcNAc; conditions: glycan notation: IUPAC condensed, linker removed; mutation: G182A
# How it was run: as §1
# [27] = target: Fuc(a1-3)[Gal(b1-4)]GlcNAc(b1-3)Gal(b1-3)[Fuc(a1-4)]GlcNAc; conditions: glycan notation: IUPAC condensed, linker removed; mutation: G182A
# How it was run: as §1
# [28] = target: Gal(a1-3)GalNAc; conditions: glycan notation: IUPAC condensed, linker removed; mutation: G182A
# How it was run: as §1
# [29] = target: Gal(a1-4)Gal(b1-4)Glc; conditions: glycan notation: IUPAC condensed, linker removed; mutation: G182A
# How it was run: as §1
# [30] = target: Gal(b1-3)GalNAc(b1-4)Gal(b1-4)Glc; conditions: glycan notation: IUPAC condensed, linker removed; mutation: G182A
# How it was run: as §1
# [31] = target: Gal(b1-4)GlcNAc(b1-2)Man(a1-6)[Man(a1-3)]Man(b1-4)GlcNAc(b1-4)GlcNAc; conditions: glycan notation: IUPAC condensed, linker removed; mutation: G182A
# How it was run: as §1
# [32] = target: Gal(b1-4)GlcNAc(b1-6)Gal(b1-4)GlcNAc; conditions: glycan notation: IUPAC condensed, linker removed; mutation: G182A
# How it was run: as §1
# [33] = target: Gal3S(b1-3)[Fuc(a1-4)]GlcNAc; conditions: glycan notation: IUPAC condensed, linker removed; mutation: G182A
# How it was run: as §1
# [34] = target: GalNAc(a1-3)Gal; conditions: glycan notation: IUPAC condensed, linker removed; mutation: G182A
# How it was run: as §1
# [35] = target: GalNAc(b1-3)Gal(a1-6)Gal(b1-4)Glc; conditions: glycan notation: IUPAC condensed, linker removed; mutation: G182A
# How it was run: as §1
# [36] = target: GlcNAc(a1-4)Gal(b1-4)GlcNAc(b1-3)Gal(b1-4)GlcNAc(b1-3)Gal(b1-4)GlcNAc; conditions: glycan notation: IUPAC condensed, linker removed; mutation: G182A
# How it was run: as §1
# [37] = target: GlcNAc(b1-3)Gal(b1-4)GlcNAc(b1-3)Gal(b1-4)GlcNAc; conditions: glycan notation: IUPAC condensed, linker removed; mutation: G182A
# How it was run: as §1
# [38] = target: GlcNAc3Prop(b1-4)GlcNAc; conditions: glycan notation: IUPAC condensed, linker removed; mutation: G182A
# How it was run: as §1
# [39] = target: Man(a1-2)Man(a1-3)Man; conditions: glycan notation: IUPAC condensed, linker removed; mutation: G182A
# How it was run: as §1
# [40] = target: Man(a1-2)Man(a1-3)[Man(a1-2)Man(a1-6)]Man; conditions: glycan notation: IUPAC condensed, linker removed; mutation: G182A
# How it was run: as §1
# [41] = target: Neu5Ac(a2-3)Gal(b1-3)[Fuc(a1-4)]GlcNAc(b1-3)Gal(b1-3)[Fuc(a1-4)]GlcNAc; conditions: glycan notation: IUPAC condensed, linker removed; mutation: G182A
# How it was run: as §1
# [42] = target: Neu5Ac(a2-3)Gal(b1-4)GlcNAc(b1-2)Man(a1-3)[Neu5Ac(a2-6)Gal(b1-4)GlcNAc(b1-2)Man(a1-6)]Man(b1-4)GlcNAc(b1-4)GlcNAc; conditions: glycan notation: IUPAC condensed, linker removed; mutation: G182A
# How it was run: as §1
# [43] = target: Neu5Ac(a2-3)GalNAc; conditions: glycan notation: IUPAC condensed, linker removed; mutation: G182A
# How it was run: as §1
# [44] = target: Neu5Ac(a2-6)Gal(b1-4)Glc; conditions: glycan notation: IUPAC condensed, linker removed; mutation: G182A
# How it was run: as §1
# [45] = target: Neu5Ac(a2-6)Gal(b1-4)GlcNAc; conditions: glycan notation: IUPAC condensed, linker removed; mutation: G182A
# How it was run: as §1
# [46] = target: Neu5Ac(a2-6)Gal(b1-4)GlcNAc(b1-3)GalNAc; conditions: glycan notation: IUPAC condensed, linker removed; mutation: G182A
# How it was run: as §1
# [47] = target: Neu5Ac(a2-6)GlcNAc(b1-4)GlcNAc(b1-4)GlcNAc; conditions: glycan notation: IUPAC condensed, linker removed; mutation: G182A
# How it was run: as §1
binder,measurement,setting,value
B1,glycan array binding signal (z-score),[1],-0.407
same,glycan array binding signal (z-score),[2],-0.342
same,glycan array binding signal (z-score),[3],-0.368
same,glycan array binding signal (z-score),[4],-0.349
same,glycan array binding signal (z-score),[5],-0.287
same,glycan array binding signal (z-score),[6],-0.354
same,glycan array binding signal (z-score),[7],4.24
same,glycan array binding signal (z-score),[8],4.02
same,glycan array binding signal (z-score),[9],4.4
same,glycan array binding signal (z-score),[10],4.74
same,glycan array binding signal (z-score),[11],3.17
same,glycan array binding signal (z-score),[12],-0.382
same,glycan array binding signal (z-score),[13],-0.305
same,glycan array binding signal (z-score),[14],-0.078
same,glycan array binding signal (z-score),[15],-0.391
same,glycan array binding signal (z-score),[16],-0.043
same,glycan array binding signal (z-score),[17],-0.373
same,glycan array binding signal (z-score),[18],0.289
same,glycan array binding signal (z-score),[19],-0.304
B2,glycan array binding signal (z-score),[1]; mutation: G182A,-0.188
same,glycan array binding signal (z-score),[20],5.12
same,glycan array binding signal (z-score),[21],-0.187
same,glycan array binding signal (z-score),[22],1.68
same,glycan array binding signal (z-score),[23],9.17
same,glycan array binding signal (z-score),[24],5.25
same,glycan array binding signal (z-score),[25],6.29
same,glycan array binding signal (z-score),[26],-0.191
same,glycan array binding signal (z-score),[27],-0.188
same,glycan array binding signal (z-score),[28],-0.185
same,glycan array binding signal (z-score),[29],-0.192
same,glycan array binding signal (z-score),[30],-0.189
same,glycan array binding signal (z-score),[31],-0.197
same,glycan array binding signal (z-score),[5]; mutation: G182A,7.13
same,glycan array binding signal (z-score),[32],-0.196
same,glycan array binding signal (z-score),[33],-0.186
same,glycan array binding signal (z-score),[34],-0.192
same,glycan array binding signal (z-score),[35],-0.19
same,glycan array binding signal (z-score),[36],9.32
same,glycan array binding signal (z-score),[37],4.53
same,glycan array binding signal (z-score),[38],-0.182
same,glycan array binding signal (z-score),[39],-0.189
same,glycan array binding signal (z-score),[40],-0.189
same,glycan array binding signal (z-score),[41],-0.187
same,glycan array binding signal (z-score),[42],-0.168
same,glycan array binding signal (z-score),[43],-0.192
same,glycan array binding signal (z-score),[44],-0.183
same,glycan array binding signal (z-score),[45],-0.177
same,glycan array binding signal (z-score),[46],-0.143
same,glycan array binding signal (z-score),[47],-0.191
